According to the supplement of paper PMC10338343:
± gives the standard deviation.

Experiments:
[1] = tested on: MILI (PIWIL2) piRISC loaded with L1MC piRNA (26 nt); assay: pre-steady-state target cleavage rate (min^-1); guide: L1MC piRNA 5'p-UAACUAAAUACUAUGCAAGCUGUAGG; higher = faster piRNA-guided slicing of the target
How it was run: (§1)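 Cleave-'n-Seq: a transcribed, DNA-blocked target RNA library (0.1 nM) was mixed with 1 nM active affinity-purified piRISC carrying one synthetic guide, with or without 500 nM GTSF1 partner protein, in HEPES–potassium acetate buffer at 33 °C for 0–8 or 0–960 min. Uncleaved targets were sequenced and normalised to depth and to weakly complementary targets. Three trials were pooled, and k3 was capped at 0.0001 min^-1. The pre-steady-state cleavage rate came from a burst-and-steady-state fit.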

[2] = tested on: EfPiwi piRISC loaded with L1MC piRNA (26 nt); assay: pre-steady-state target cleavage rate (min^-1); auxiliary factor: 500 nM Ephydatia muelleri Gtsf1; guide: L1MC piRNA 5'p-UAACUAAAUACUAUGCAAGCUGUAGG; MIWI and MILI are mouse PIWI proteins and EfPiwi is from a freshwater sponge; tags in brackets are library labels; higher = faster piRNA-guided slicing of the target
How it was run: as §1

[3] = auxiliary factor: 500 nM mouse GTSF1
[4] = auxiliary factor: none (no GTSF1)

Sequence | pre-steady-state target cleavage rate [1, 3] | pre-steady-state target cleavage rate [1, 4] | pre-steady-state target cleavage rate [2]
UCCUGGUAGUGCUUGCAUAGUAUUUAGUUA | 0.184 ± 0.018 | 0.00947 ± 0.0025 | 0.0152 ± 0.0047
UCCUUCUACAGCUUGCAUAGUAUUUAGUUA | 0.3 ± 0.015 | 0.0105 ± 0.0029 | –
UCCUCCUACAGCUAGCAAAGUAUUUAGUUA | 0.138 ± 0.014 | 0.00428 ± 0.0022 | 0.0276 ± 0.0094
UCCUCCUACAGGAAGCAUAGUAUUUAGUUA | 0.292 ± 0.011 | 0.00603 ± 0.0024 | –
UCCUGGAUGUCGAUGCAUAGUAUUUGGUUA | 0.0838 ± 0.016 | 0.00614 ± 0.0029 | –
UCCUGGAUGUCGAUGCAUAGUAUUUAGUUU [g2:g17:cont:t1U] | 0.09 ± 0.011 | 0.00618 ± 0.0021 | –
UCCUCCUACAGCUUGCAUUGUAAUUAGUUA | 0.166 ± 0.013 | 0.00423 ± 0.0019 | –
UCCUGCUACUGCUUGCAUAGAAUUUAGUUA | 0.045 ± 0.0093 | 0.00256 ± 0.002 | –
UCCUGGAUCAGCUUGCAUUGUAUUUUGUUA | 0.1 ± 0.019 | 0.00344 ± 0.0026 | –
UCCUGGAUGUCGUUGCAUAGUAUUUAGUAUA | 0.127 ± 0.03 | 0.00811 ± 0.0035 | –
UCCUCCUACAGCUUCAUAGUAUUUAGUUA | 0.238 ± 0.013 | 0.0049 ± 0.002 | –
UCCUGGAUGUCGUUGCAUAGUCUUUAGUUA | 0.0286 ± 0.0084 | 0.00414 ± 0.0025 | –
UCCUGCUACAGCUUGCAUAGUUUUUAGUUA | 0.0767 ± 0.014 | 0.00327 ± 0.0022 | 0.00538 ± 0.0021
UCCUGGAUGUGCUUUGCAUAGUAUUUAGUUA | 0.157 ± 0.016 | 0.0132 ± 0.0033 | 0.00805 ± 0.003
UCCUGGAUGUCCUUGCUUAGUAUUUUGUUA | 0.0587 ± 0.018 | 0.00384 ± 0.003 | –
UCCUGGUACAGCUUGCCUAGUAUUUAGUUA | 0.213 ± 0.019 | 0.00843 ± 0.0026 | 0.00475 ± 0.0026
UCCUGGAUCAGCUUGCAUAGUAUUAUGUUA | 0.122 ± 0.021 | 0.00357 ± 0.0028 | 0.005 ± 0.0024
UCCUGGAUGUCGUUGCAUAGUAUUUAGUUC [g2:g18:cont:t1C] | 0.0984 ± 0.01 | 0.00738 ± 0.0026 | –
